According to PubChem BioAssay (NCATS):
Inconclusive results are not listed. The source made the active and inactive calls. Unless noted, the call rests on the fitted dose curve.

Experiments:
[1] = target: Glucocorticoid receptor (Homo sapiens) (UniProt P04150); assay: qHTS assay for small molecule antagonists of glucocorticoid receptor signaling (AID 588533; active means well fitted inhibition curve with a large enough effect in the signal ratio, with a control signal flat, not every such curve was filed as active; the % refers to the signal ratio; further: on the % scale 0 is the no-effect control and ±100 the full control effect)
Summary of the method: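 Antagonist-mode qHTS: compound titrations added to GRE-bla HeLa cells, then dexamethasone 2 nM final; 18 h, 37 C. CCF4 FRET fluorescence normalized to dexamethasone and DMSO; IC50 from Hill fit.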

[2] = target: Peroxisome proliferator-activated receptor delta (Homo sapiens) (UniProt Q03181); assay: qHTS assay for small molecule agonists of peroxisome proliferator-activated receptor delta signaling (AID 588534);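 further: 0% = DMSO basal wells and 100% = positive control agonist at 10 µM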
Summary of the method: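 EC50 and efficacy values derive from Hill fits of a concentration series in a beta-lactamase reporter cell assay. Exposure is 18 hrs at 37 C, with CCF4 fluorescence as the readout.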

[3] = qHTS assay for small molecule antagonists of peroxisome proliferator-activated receptor delta signaling (AID 588535; active means well fitted inhibition curve with a large enough effect in the signal ratio, with a control signal flat, not every such curve was filed as active; the % refers to the signal ratio;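 on max response: cells co-treated with a PPAR-delta agonist as stimulator during compound exposure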); conditions: HEK293T PPARd-UAS-bla, beta-lactamase FRET ratio, 18 h; 460 nm channel
Summary of the method: (§1)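 Beta-lactamase reporter read-out (405 nm excitation, 460/530 nm emission) after CCF4 loading for 2 hrs at RT. HEK293T PPAR-delta-UAS-bla cells, 2% charcoal/dextran FBS, compounds for 18 hrs at 37 C. Hill fit gave IC50 and efficacy.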

[4] = target: Peroxisome proliferator-activated receptor delta (Homo sapiens) (UniProt Q03181); assay: as above
Summary of the method: as §1

[5] = target: Peroxisome proliferator-activated receptor gamma (Homo sapiens) (UniProt P37231); assay: qHTS assay for small molecule agonists of peroxisome proliferator-activated receptor gamma signaling (AID 588536; active means well fitted curve in the direction sought with a large enough effect in the signal ratio, with a control signal flat, not every such curve was filed as active; the % refers to the signal ratio;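 further: 0% = DMSO basal wells and 100% = rosiglitazone at 2 µM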)
Summary of the method: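 Using GeneBLAzer HEK293 cells, response was quantified by CCF4 fluorescence and normalized between basal DMSO (0%) and rosiglitazone 2 uM (100%); curves yielded half-maximal stimulation concentration and efficacy.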

[6] = target: Peroxisome proliferator-activated receptor gamma (Homo sapiens) (UniProt P37231); assay: qHTS assay for small molecule antagonists of peroxisome proliferator-activated receptor gamma signaling (AID 588537; active means well fitted inhibition curve with a large enough effect in the signal ratio, with a control signal flat, not every such curve was filed as active; the % refers to the signal ratio;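 further: reporter cells co-stimulated with 50 nM rosiglitazone agonist during compound treatment; % of control where 0% means no effect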)
Summary of the method: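 Read-out: CCF4 fluorescence (ex 405, em 460/530 nm) after 2 h at RT. Cells were HEK293 carrying a UAS-bla reporter and treated 16 h at 37 C with compound plus rosiglitazone (50 nM final). Normalized to rosiglitazone and DMSO.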

[7] = target: Vitamin D3 receptor (Homo sapiens) (UniProt P11473); assay: qHTS assay for small molecule antagonists of vitamin D receptor signaling (AID 588541);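 further: receptor activated by calcitriol during compound treatment; series mostly up to about 77 µM; on the % scale 0 is the no-effect control and ±100 the full control effect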
Summary of the method: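 VDR-UAS-bla HEK293T cells in 2% charcoal-stripped FBS were stimulated with 1-alpha,25-dihydroxyvitamin D3 (3 nM final) plus compound for 16 h at 37 C. The beta-lactamase CCF4 readout was normalized to 50 nM agonist and DMSO, and Hill fits gave IC50.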

[8] = target: Vitamin D3 receptor (Homo sapiens) (UniProt P11473); assay: qHTS assay for small molecule agonists of vitamin D receptor signaling (AID 588543);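 further: 0% = DMSO basal and 100% = reference agonist control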
Summary of the method: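 Reporter cells (HEK293T, VDR-UAS-bla) were seeded in medium with 2% charcoal-stripped serum and incubated 5 h, then compounds in concentration series were added for 16 h at 37 °C. Stimulation was scaled between DMSO basal and 50 nM 1α,25-dihydroxyvitamin D3.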

[9] = qHTS assay for small molecule agonists of retinoid X receptor alpha signaling (AID 588544); conditions: HEK293T RXRa-UAS-bla, beta-lactamase reporter, 18 h; 530 nm emission;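 on activation: 0% = DMSO basal wells and 100% = reference agonist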
[10] = target: Retinoic acid receptor RXR-alpha (Homo sapiens) (UniProt P19793); assay: as above
[11] = target: Thyroid hormone receptor beta (Homo sapiens) (UniProt P10828); assay: qHTS assay for small molecule agonists of thyroid hormone receptor beta signaling (AID 588545)
Summary of the method: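 Agonist activity was read as beta-lactamase CCF4 fluorescence (405 ex, 460/530 em), scaled between DMSO (0%) and 10 nM T3 (100%), then Hill-fitted for EC50 and efficacy. HEK 293 TR-UAS-bla cells in 2% charcoal/dextran FBS medium were exposed 18 h at 37 C.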

[12] = target: Thyroid hormone receptor beta (Homo sapiens) (UniProt P10828); assay: qHTS assay for small molecule antagonists of thyroid hormone receptor beta signaling (AID 588547; active means well fitted inhibition curve with a large enough effect in the signal ratio, with a control signal flat, not every such curve was filed as active; the % refers to the signal ratio;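 further: cells stimulated with 0.4 nM T3 agonist during compound exposure; series mostly up to about 77 µM; on the % scale 0 is the no-effect control and ±100 the full control effect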); conditions: TR-UAS-bla HEK293, beta-lactamase ratio, antagonist mode, 18 h
Summary of the method: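 TR-UAS-bla GripTite HEK293 cells in 2% charcoal/dextran FBS medium; compounds 0.59 nM to 92 uM with T3 at 0.4nM final, 18 h at 37 C. Beta-lactamase read by CCF4 fluorescence (460/530 nm); Hill fits gave IC50 and efficacy.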

[13] = qHTS assay for small molecule activators of the p53 signaling pathway (AID 651743; active means well fitted activation curve with a large enough effect in the signal ratio, not every such curve was filed as active; the % refers to the signal ratio; further: series mostly up to about 92 µM; % of control where 0% means no effect); conditions: HCT-116 p53RE-bla, beta-lactamase FRET ratio, 16 h; activation: stronger effect = higher value
Summary of the method: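 Reporter: beta-lactamase driven by p53 response elements, stably integrated in HCT-116 cells. Cells seeded at 4,000/well, 5 h preincubation, compound (DMSO) 16 h at 37 C; B/G FRET substrate 2 h RT; fluorescence intensity read.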

[14] = qHTS assay for small molecule activators of the nuclear factor-kappa B (NF-kB) signaling pathway (AID 651749; active means well fitted activation curve with a large enough effect in the signal ratio; the % refers to the signal ratio; further: series mostly up to about 77 µM; % of control where 0% means no effect); conditions: NF-kB-bla ME-180 cells, beta-lactamase FRET ratio, 16 h; activation: stronger effect = higher value
Summary of the method: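 NF-kB-bla ME-180 cells, 2,000/well; 23 nL compound or DMSO pinned; 16 hr, 37C/5% CO2; beta-lactamase FRET read-out.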

[15] = qHTS assay for environmental chemicals that activate the Aryl hydrocarbon Receptor (AhR) signaling pathway (AID 651777; active means well fitted curve in the direction sought with a large enough effect; an effect the other way counts as inactive or inconclusive; further: % of control where 0% means no effect; nearly all actives have a fitted effect of over 15% in size); conditions: 1A2-DRE human hepatoma cells, luciferase, 24 h; activation: stronger effect = higher value
Summary of the method: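 1A2-DRE human hepatoma reporter line; 1,200 cells/well; cmpd or DMSO 24 h, 37 C/5% CO2; One-Glo 30 min RT; luciferase lum.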

[16] = target: Peroxisome proliferator-activated receptor alpha (Homo sapiens) (UniProt Q07869); assay: qHTS assay for small molecule agonists of the peroxisome proliferator-activated receptor alpha (PPARalpha) signaling pathway (AID 651778; active means well fitted curve in the direction sought with a large enough effect; an effect the other way counts as inactive or inconclusive; further: % of control where 0% means no effect); conditions: PathHunter PPARalpha complementation, chemiluminescence, 6 h; max response: stronger effect = higher value
Summary of the method: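 Enzyme-fragment complementation assay in which ligand-bound PPARalpha translocates and forms an active enzyme that generates chemiluminescence. Cells were plated overnight, exposed to compound for 6 hr at 37 C, and then given detection reagent for 60 min at room temperature.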

[17] = qHTS assay for small molecule agonists of the antioxidant response element (ARE) signaling pathway measured by Nrf2-dependant transcriptional activity (AID 720636; active means well fitted curve in the direction sought with a large enough effect in the repeat runs; an effect the other way counts as inactive or inconclusive;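 further: HepG2 cells with an ARE-driven luciferase reporter; % of control where 0% means no effect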)
Summary of the method: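 Cells: ARE-luc HepG2 with Nrf2-responsive luciferase. Medium contained 1% dialyzed FBS. Compound exposure lasted 16 hr at 37 C and 5% CO2, followed by ONE-Glo luciferase detection.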

[18] = qHTS assay for small molecule agonists of the antioxidant response element (ARE) signaling pathway measured by Nrf2-dependant transcriptional activity - cell viability counter screen (AID 720653; active means well fitted curve in the direction sought with a large enough effect in the repeat runs; an effect the other way counts as inactive or inconclusive; further: on the % scale 0 is the no-effect control and ±100 the full control effect); conditions: ARE-bla HepG2 viability, CellTiter-Glo ATP luminescence, 16 h; max response: stronger effect = lower value
Summary of the method: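 ARE-bla HepG2 cells treated with compounds for 16 h at 37C; this counter screen measures viability as intracellular ATP by CellTiter-Glo luminescence after 30 min at room temperature.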

[19] = qHTS assay for cell viability of HEK293 cells (AID 743288; active means well fitted curve in the direction sought with a large enough effect; an effect the other way counts as inactive or inconclusive; further: on the % scale 0 is the no-effect control and ±100 the full control effect; nearly all actives have a fitted effect of over 50% in size); conditions: ATP luminescence (CellTiter-Glo), 18 h; max response: stronger effect = lower value
Summary of the method: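 Viable-cell counts were inferred from luciferase-based ATP content in HEK293 cells seeded at 2,000/well, pre-incubated ≥5 h, then dosed with DMSO-solubilised compounds for 18 h at 37 C.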

[20] = target: Nuclear receptor subfamily 1 group I member 2 (Rattus norvegicus) (UniProt Q9R1A7); assay: qHTS assay for small molecule activators of the rat pregnane X receptor (rPXR) signaling pathway (AID 651751; call rule not given here; further: 0% is about no effect); conditions: rPXR reporter cells, luciferase (One-Glo), 24 h
Sequence of Nuclear receptor subfamily 1 group I member 2 (Rattus norvegicus) (Q9R1A7 whole entry, looked up): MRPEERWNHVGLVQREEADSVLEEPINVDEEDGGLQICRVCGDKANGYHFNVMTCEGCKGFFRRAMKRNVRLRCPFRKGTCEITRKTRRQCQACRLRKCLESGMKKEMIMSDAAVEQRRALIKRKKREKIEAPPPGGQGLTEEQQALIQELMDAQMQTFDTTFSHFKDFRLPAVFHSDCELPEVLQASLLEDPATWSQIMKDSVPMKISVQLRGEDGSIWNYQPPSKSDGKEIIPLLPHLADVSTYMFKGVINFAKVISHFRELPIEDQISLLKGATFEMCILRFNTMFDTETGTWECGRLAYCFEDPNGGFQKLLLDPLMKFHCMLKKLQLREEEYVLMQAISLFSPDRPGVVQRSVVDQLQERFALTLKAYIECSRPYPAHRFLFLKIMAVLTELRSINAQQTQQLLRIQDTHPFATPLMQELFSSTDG

Sequence of Thyroid hormone receptor beta (Homo sapiens) (P10828 whole entry, looked up): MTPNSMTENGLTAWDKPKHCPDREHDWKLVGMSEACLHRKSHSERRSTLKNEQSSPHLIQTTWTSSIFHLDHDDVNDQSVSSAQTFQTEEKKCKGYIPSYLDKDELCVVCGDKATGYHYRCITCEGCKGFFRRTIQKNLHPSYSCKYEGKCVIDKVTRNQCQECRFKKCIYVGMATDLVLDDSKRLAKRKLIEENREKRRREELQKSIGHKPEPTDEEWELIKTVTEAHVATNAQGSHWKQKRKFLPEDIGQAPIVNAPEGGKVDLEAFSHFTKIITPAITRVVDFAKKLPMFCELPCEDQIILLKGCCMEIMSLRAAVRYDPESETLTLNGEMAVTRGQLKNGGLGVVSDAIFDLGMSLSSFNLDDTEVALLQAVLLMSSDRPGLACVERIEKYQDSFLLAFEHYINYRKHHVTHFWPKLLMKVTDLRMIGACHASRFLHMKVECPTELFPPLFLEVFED
Sequence of Vitamin D3 receptor (Homo sapiens) (P11473 whole entry, looked up): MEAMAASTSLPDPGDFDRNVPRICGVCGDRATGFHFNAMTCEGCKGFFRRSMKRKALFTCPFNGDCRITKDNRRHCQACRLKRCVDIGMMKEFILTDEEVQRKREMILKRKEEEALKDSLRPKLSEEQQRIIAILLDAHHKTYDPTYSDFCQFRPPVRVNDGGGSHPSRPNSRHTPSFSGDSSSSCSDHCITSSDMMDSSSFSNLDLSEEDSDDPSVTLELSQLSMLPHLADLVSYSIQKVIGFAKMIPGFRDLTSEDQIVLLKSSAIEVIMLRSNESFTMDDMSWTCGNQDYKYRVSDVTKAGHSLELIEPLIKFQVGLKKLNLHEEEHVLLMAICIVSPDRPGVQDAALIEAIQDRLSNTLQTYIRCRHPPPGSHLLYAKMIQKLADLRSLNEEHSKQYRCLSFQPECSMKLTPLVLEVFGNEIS
Sequence of Peroxisome proliferator-activated receptor delta (Homo sapiens) (Q03181 whole entry, looked up): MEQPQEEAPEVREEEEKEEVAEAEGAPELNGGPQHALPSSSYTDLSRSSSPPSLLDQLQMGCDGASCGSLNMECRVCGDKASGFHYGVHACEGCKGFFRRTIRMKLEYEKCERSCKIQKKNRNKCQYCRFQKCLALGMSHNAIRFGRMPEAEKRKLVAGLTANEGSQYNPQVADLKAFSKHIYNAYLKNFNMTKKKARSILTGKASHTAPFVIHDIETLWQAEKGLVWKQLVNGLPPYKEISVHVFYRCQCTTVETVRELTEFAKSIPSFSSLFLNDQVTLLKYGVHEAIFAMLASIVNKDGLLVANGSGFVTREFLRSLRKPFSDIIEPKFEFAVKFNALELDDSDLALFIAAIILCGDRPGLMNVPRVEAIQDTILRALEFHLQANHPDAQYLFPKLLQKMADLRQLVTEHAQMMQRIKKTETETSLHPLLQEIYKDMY
Sequence of Peroxisome proliferator-activated receptor gamma (Homo sapiens) (P37231 whole entry, looked up): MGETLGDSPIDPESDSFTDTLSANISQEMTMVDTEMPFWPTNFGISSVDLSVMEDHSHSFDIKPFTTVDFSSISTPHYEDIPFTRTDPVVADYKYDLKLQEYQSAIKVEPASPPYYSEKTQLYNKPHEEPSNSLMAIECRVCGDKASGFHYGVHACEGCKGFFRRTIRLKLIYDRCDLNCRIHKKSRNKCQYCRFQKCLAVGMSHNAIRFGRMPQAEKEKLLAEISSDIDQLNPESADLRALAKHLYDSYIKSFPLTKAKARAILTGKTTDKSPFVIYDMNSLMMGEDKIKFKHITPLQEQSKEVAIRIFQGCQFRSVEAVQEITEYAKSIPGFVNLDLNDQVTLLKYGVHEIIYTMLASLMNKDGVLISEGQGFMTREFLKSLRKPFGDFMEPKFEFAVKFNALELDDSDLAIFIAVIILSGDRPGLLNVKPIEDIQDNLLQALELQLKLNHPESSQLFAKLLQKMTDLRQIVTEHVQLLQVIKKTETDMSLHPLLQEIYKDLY
Sequence of Retinoic acid receptor RXR-alpha (Homo sapiens) (P19793 whole entry, looked up): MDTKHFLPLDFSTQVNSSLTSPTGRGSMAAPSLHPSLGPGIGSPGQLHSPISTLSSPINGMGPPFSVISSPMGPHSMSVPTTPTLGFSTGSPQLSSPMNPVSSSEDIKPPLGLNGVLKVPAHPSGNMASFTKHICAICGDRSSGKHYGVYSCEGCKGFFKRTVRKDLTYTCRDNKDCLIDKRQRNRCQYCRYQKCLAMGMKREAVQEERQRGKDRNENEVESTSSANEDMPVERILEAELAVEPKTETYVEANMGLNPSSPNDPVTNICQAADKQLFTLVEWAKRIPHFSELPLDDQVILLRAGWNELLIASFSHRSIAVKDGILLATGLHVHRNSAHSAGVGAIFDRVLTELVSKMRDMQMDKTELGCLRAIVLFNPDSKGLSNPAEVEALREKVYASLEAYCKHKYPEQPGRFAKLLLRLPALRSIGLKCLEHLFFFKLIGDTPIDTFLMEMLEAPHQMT
Sequence of Glucocorticoid receptor (Homo sapiens) (P04150 whole entry, looked up): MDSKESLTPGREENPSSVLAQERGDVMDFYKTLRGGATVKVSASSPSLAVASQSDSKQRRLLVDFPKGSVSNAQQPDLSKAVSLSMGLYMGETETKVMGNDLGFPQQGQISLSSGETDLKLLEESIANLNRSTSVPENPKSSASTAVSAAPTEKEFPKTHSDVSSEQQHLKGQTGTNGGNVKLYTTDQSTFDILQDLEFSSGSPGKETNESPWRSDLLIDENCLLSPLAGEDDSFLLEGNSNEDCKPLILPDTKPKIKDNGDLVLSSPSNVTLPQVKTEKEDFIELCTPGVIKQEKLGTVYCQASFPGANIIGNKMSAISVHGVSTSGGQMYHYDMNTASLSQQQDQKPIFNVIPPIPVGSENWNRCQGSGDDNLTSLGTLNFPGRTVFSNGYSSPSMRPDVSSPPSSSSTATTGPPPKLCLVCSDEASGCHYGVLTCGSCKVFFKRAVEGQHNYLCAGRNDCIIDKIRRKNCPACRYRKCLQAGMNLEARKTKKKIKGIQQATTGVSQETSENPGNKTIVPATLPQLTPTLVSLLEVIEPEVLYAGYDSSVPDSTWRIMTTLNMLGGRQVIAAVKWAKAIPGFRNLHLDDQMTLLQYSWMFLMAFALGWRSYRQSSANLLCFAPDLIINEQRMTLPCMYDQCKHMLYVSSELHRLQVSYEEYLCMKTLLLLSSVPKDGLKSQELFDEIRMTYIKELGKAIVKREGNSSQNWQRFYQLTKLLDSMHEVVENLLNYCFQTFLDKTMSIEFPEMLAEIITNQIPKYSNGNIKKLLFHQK
Sequence of Peroxisome proliferator-activated receptor alpha (Homo sapiens) (Q07869 whole entry, looked up, the tested form may be a part): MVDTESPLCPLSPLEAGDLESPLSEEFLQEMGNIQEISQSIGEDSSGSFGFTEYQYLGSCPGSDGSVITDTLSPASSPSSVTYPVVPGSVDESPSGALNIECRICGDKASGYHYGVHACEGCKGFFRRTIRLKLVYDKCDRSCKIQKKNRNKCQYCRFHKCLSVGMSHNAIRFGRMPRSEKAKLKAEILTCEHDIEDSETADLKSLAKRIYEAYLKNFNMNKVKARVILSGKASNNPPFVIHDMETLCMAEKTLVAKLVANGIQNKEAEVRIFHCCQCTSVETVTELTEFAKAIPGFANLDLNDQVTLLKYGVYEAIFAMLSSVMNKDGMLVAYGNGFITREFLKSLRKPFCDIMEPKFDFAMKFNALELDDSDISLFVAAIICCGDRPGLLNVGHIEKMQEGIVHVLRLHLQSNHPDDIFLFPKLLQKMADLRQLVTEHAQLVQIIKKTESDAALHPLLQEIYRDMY

C1=Cc2cccc3cccc1c23
-1.47%: max response [3]
-12.5%: max response [9]
inactive: Potency [1] | outcome [2] | Potency [4] | Potency [5] | Potency [6] | Potency [7] | outcome [8] | Potency [10] | Potency [11] | activity change % (negative = inhibition) [12] 1.99% | activation [13] -6.25% | activation [14] 0.838% | activation [15] 0.26% | max response [16] 3.92% | Potency [17] | max response [18] -6.24% | max response [19] -13.5% | max response [20] 3.17%
